Data on 22 molecules can be found in PubChem BioAssay (Tox21).

Several values for one entry are separate records, joined by “and”; a condition that tells them apart may be missing. Equal entries are not always repeated. Records with an inconclusive call do not appear. A structure can be active in one record and inactive in another. Activity calls are given as the source filed them. Unless noted, calls follow the shape of the dose curve; as a rule, active = well fitted curve in the direction sought with a large enough effect in the repeat runs; inconclusive = weak or mixed curves; inactive = no such curve, though single readings can be large; an effect the other way counts as inactive or inconclusive.

The nature of assay [1]: qHTS assay to identify small molecule agonists of the NFkB signaling pathway - cell viability counter screen (AID 1159515; calls by dose curve; also: nearly all actives have a fitted effect of over 55% in size). An outline of the steps:
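Counter screen run alongside the NFkB-bla agonist assay: ME-180 reporter cells exposed to compounds for 5 hr, then lysed with CellTiter-Glo in the same wells. Luminescence, read after 30 min, reflects viable cells.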
In general terms: qHTS replaces the single test concentration by a dilution series.

A short description of assay [2]: qHTS assay to identify small molecule agonists of the endoplasmic reticulum stress response signaling pathway (AID 1159516; active = well fitted activation curve with a large enough effect in the signal ratio in the repeat runs, not every such curve was filed as active; the % refers to the signal ratio). Summed up:
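For this screen, HeLa cells stably carrying beta-lactamase under the ER stress response element received test compounds, positive controls or DMSO for 5 hr at 37 C; B/G FRET substrate was then added and dual-wavelength emission recorded.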

Assay [3] in a line: qHTS assay to identify small molecule agonists of the endoplasmic reticulum stress response signaling pathway - cell viability counter screen (AID 1159517; calls by dose curve; also: nearly all actives have a fitted effect of over 50% in size; also: potency is read from the fitted curve at half-maximal effect). Summed up: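 ESRE-bla HeLa cells (1,500/well) were plated overnight at 37 C and exposed to compounds for 5 hr. After the 2 hr beta-lactamase substrate read, CellTiter-Glo went into the same wells, and luminescence was read after 30 min at room temperature.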

Assay [4] is described as follows: qHTS assay to identify small molecule antagonists of the retinoid-related orphan receptor gamma (ROR-gamma) signaling pathway - cell viability counter screen (AID 1159520). Also: nearly all actives have a fitted effect of over 50% in size. Summed up:
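Cytotoxicity was read from cellular ATP (CellTiter-Glo luminescence) after 16 hr at 37 C with 1 uM doxycycline induction. The inducer was added 2 hr after compound transfer to Tet-on ROR gamma CHO cells.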

The nature of assay [5]: qHTS assay to identify small molecule agonists of the AP-1 signaling pathway - cell viability counter screen (AID 1159525; calls by dose curve; also: nearly all actives have a fitted effect of over 55% in size; also: potency is read from the fitted curve at half-maximal effect). An outline of the steps: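 Intracellular ATP by Cell Titer Glo luminescence (30 min, RT) in the same ME-180 AP-1-bla wells after the 5 h compound exposure at 37 °C. Normalised to tetra n-octyl ammonium bromide and DMSO controls.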
Assay [6] is described as follows: qHTS assay to identify small molecule agonists of the AP-1 signaling pathway (AID 1159526; calls by dose curve).
In assay [7] the target is Retinoic acid receptor RXR-alpha (Homo sapiens) (UniProt P19793). The assay can be described thus: qHTS assay to identify small molecule agonists of the RXR signaling pathway (AID 1159527; calls by dose curve; also: nearly all actives have a fitted effect of over 35% in size). Summed up: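 16 hr incubation of compound-treated RXR-alpha-UAS-bla HEK 293T cells (2% charcoal-stripped FBS, 37 C) preceded a 2 hr room-temperature LiveBLAzer FRET substrate step and blue/green fluorescence measurement.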
Retinoic acid receptor RXR-alpha (Homo sapiens), sequence (P19793 whole entry, looked up): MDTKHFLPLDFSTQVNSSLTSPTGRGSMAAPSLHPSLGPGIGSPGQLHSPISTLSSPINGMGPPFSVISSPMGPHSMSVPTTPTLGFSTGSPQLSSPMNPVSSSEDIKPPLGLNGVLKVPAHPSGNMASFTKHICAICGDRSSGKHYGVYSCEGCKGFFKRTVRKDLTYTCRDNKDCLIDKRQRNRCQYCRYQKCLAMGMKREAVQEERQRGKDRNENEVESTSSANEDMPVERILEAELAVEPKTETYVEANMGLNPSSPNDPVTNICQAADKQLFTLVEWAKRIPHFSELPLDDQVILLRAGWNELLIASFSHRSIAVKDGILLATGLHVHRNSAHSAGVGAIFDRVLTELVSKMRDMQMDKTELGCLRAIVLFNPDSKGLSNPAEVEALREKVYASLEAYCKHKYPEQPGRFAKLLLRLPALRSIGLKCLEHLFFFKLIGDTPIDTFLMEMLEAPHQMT

A short description of assay [8]: qHTS assay to identify small molecule agonists of the RXR signaling pathway - cell viability counter screen (AID 1159529). Also: nearly all actives have a fitted effect of over 50% in size. Also: potency is read from the fitted curve at half-maximal effect. Summed up: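 In this parallel viability measure, GeneBLAzer RXR-alpha HEK 293T cells (2% charcoal-stripped FBS) were given a 5 hr preincubation, treated with compounds 16 hr at 37 C, and read by CellTiter-Glo luminescence.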
The nature of assay [9]: qHTS assay to identify small molecule antagonists of the retinoid acid receptor (RAR) signaling pathway - cell viability counter screen (AID 1159551). Also: nearly all actives have a fitted effect of over 35% in size. An outline of the steps:
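Measured by luminescent ATP detection, viability reflects C3RL4 cells treated 6 h at 37 C with test chemicals in the presence of 1 uM (final) retinol.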

Assay [10] is described as follows: qHTS assay to identify small molecule antagonists of the retinoic acid receptor (RAR) signaling pathway (AID 1159552; also: nearly all actives have a fitted effect of over 50% in size; also: potency is read from the fitted curve at half-maximal effect). An outline of the steps: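 C3RL4 RARE-luc cells, overnight plating; retinol 1 uM final added right after compound; 6 hr 37 C; luciferase read at 30 min RT.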
The nature of assay [11]: qHTS assay to identify small molecule agonists of the retinoic acid receptor (RAR) signaling pathway (AID 1159553). Also: potency is read from the fitted curve at half-maximal effect. Particulars: C3RL4 RARE luciferase reporter, agonist, 6 h; activation: at 73.3 µM (top of the series) unless noted. An outline of the steps:
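6 hr compound exposure (DMSO vehicle) of overnight-plated C3RL4 RARE-luc cells at 37 C; luminescence quantified after 30 min RT with luciferase reagent.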

Assay [12] can be described thus: qHTS assay to identify small molecule antagonists of the estrogen related receptor (ERR) signaling pathway from Tox21 library - cell viability counter screen (AID 1224834). Also: nearly all actives have a fitted effect of over 30% in size. Also: potency is read from the fitted curve at half-maximal effect. Summed up:
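Seeded ERR cells were rested 6 h at 37 C/5% CO2 before compounds, positive and negative controls or DMSO were added. Incubation continued for 17.5 h, and viability was then quantified by CellTiter-Fluor fluorescence.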

A short description of assay [13]: qHTS assay to identify small molecule antagonists of the vitamin D receptor (VDR) signaling pathway - cell viability counter screen (AID 743225). Also: nearly all actives have a fitted effect of over 50% in size. An outline of the steps:
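Parallel cytotoxicity test: VDR-UAS-bla HEK 293T, 3 nM (final) 1-alpha,25-dihydroxyvitamin D3 with test compound, 16 h, 37C. Endpoint is CellTiter-Glo luminescence in the same wells.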

The target in assay [14] is Nuclear receptor ROR-gamma (Homo sapiens) (UniProt P51449). The assay can be described thus: qHTS assay to identify small molecule antagonists of the retinoid-related orphan receptor gamma (ROR-gamma) signaling pathway (AID 1159521; also: nearly all actives have a fitted effect of over 50% in size; also: potency is read from the fitted curve at half-maximal effect). An outline of the steps: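 Decreased RORE-driven luciferase luminescence indicates antagonism. Tet-on RORγ CHO cells received compound, then 1 uM final doxycycline 2 h later; signal read after 16 h incubation.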

Assay [15] in a line: qHTS assay to identify small molecule antagonists of the estrogen related receptor (ERR) signaling pathway - cell viability counter screen (AID 1224818). An outline of the steps:
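Compounds dissolved in DMSO were applied to ERR cells seeded at 2,000 per well 6 h earlier. Cell viability followed 17.5 h later via 30-min CellTiter-Fluor fluorescence.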

Assay [16] in a line: qHTS assay to identify small molecule antagonists of the estrogen related receptor signaling pathway with the pleiotropic PPARgamma coactivator (PGC) cell viability counter screen (AID 1224822). Summed up: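 Counter screen for cell viability: PGC/ERR cells, 6 h pre-incubation after plating, 17.5 h compound exposure at 37 C, fluorescence from CellTiter-Fluor after 30 min.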

In the case of `Clc1ccc(Sc2cc(Cl)c(Cl)cc2Cl)cc1`, the Potency entry in [1], in [2], in [3], in assay [4], in [5] and in assay [6] was “inactive” in each case. Moreover, the Potency result in assay [7], in assay [8], in assay [9], in [10], in assay [11] and in assay [12] was “inactive” throughout.

Consider `CCCCCCCCCCCCCO`, for which the Potency entry in assay [1], in assay [3], in [4], in [5], in assay [6] and in [7] was “inactive” throughout. For the same molecule, the Potency result in assay [10], in [11] and in assay [12] was “inactive” each time.

On to `IC(I)I`, for which the Potency entry in [13], in assay [1], in assay [2], in assay [3], in [4] and in assay [5] was “inactive” throughout. The Potency result in assay [7], in assay [8], in assay [10], in assay [11] and in assay [12] was “inactive” each time.

Take `COc1ccc(-c2coc3cc(O)cc(O)c3c2=O)cc1`: the Potency result in [13], in assay [1], in assay [2], in assay [3], in [4] and in assay [7] was “inactive” throughout. The Potency result in assay [8] and in [10] was “inactive” in each case. The Potency in assay [11] was 0.686 µM (active).

Consider `CC(C)(Oc1ccc(Cl)cc1)C(=O)O`, for which the Potency result in assay [1], in [3], in [4], in assay [5], in assay [6] and in assay [7] was “inactive” in each case. Also, the Potency entry in assay [8], in assay [9] and in assay [12] was “inactive” each time.

For the molecule `Nc1ccc(O)c(N)c1`, the Potency result in assay [13], in [1], in assay [4], in assay [14], in assay [5] and in assay [6] was “inactive” throughout. In addition, the Potency entry in [7], in assay [10] and in assay [11] was “inactive” throughout. Besides, the Potency entry in [3] was “inactive and 54.9 µM (active)”.

As to `CC(=O)O[C@]1(C(C)=O)CC[C@H]2[C@@H]3C=C(C)C4=CC(=O)CC[C@]4(C)[C@H]3CC[C@@]21C`, the Potency entry in assay [1], in assay [2], in assay [3], in [4], in [5] and in assay [6] was “inactive” in each case. Also, the Potency result in assay [8] and in assay [9] was “inactive” throughout. For the same molecule, the Potency in assay [12] is 54.5 µM (active).

As to `CC(=O)O[C@]1(C(C)=O)CC[C@H]2[C@@H]3C=C(Cl)C4=CC(=O)CC[C@]4(C)[C@H]3CC[C@@]21C`, the Potency entry in assay [13], in assay [1], in assay [3], in assay [4], in [5] and in assay [8] was “inactive” each time. Further, in [11], the Potency result was “inactive”. Further, the Potency in [12] is 61 µM (active).

On to `CCC/C=C/C=O`, for which the Potency entry in assay [1], in assay [3], in assay [4], in assay [14], in assay [5] and in assay [6] was “inactive” in each case. For the same molecule, the Potency entry in [7], in assay [9] and in assay [12] was “inactive” throughout.

With `CCCN1C=CN(C)C1`, the Potency result in assay [13], in assay [1], in assay [3], in assay [4], in assay [5] and in [6] was “inactive” throughout. Moreover, the Potency result in assay [7], in assay [8] and in assay [12] was “inactive” in each case.

Consider `CC(C)(C)c1cccc(C(C)(C)C)c1O`, for which the Potency result in assay [1], in assay [3], in assay [4], in [5], in [6] and in assay [8] was “inactive” throughout. The Potency result in assay [10], in [11] and in [12] was “inactive” each time.

As for `CC(=O)OC(C)C`, the Potency result in assay [1], in assay [2], in assay [4], in assay [14], in [5] and in [6] was “inactive” in each case. Besides, the Potency entry in assay [7], in assay [8], in assay [9], in assay [10], in [11] and in [12] was “inactive” in each case.

As to `CC/C(=C(/CC)c1ccc(O)cc1)c1ccc(O)cc1`, the Potency entry in assay [13], in [1], in [4], in assay [5], in [6] and in assay [7] was “inactive” in each case. The Potency result in [8] was “inactive”. Also, the Potency in assay [3] was 54.9 µM (active) and inactive; in [12] it was 60.6 µM (active) and inactive.

Regarding `Nc1ccc(N)c(Cl)c1`, the Potency result in assay [13], in [1], in assay [2], in [3], in assay [4] and in assay [7] was “inactive” throughout. Further, the Potency result in assay [9], in assay [10] and in assay [11] was “inactive” each time. Further, the Potency was 24.5 µM (active) and 49 µM (active) in assay [8]; 61 µM (active) and 54.5 µM (active) in assay [12].

Turning to `CC1(C)O[C@@H]2C[C@H]3[C@@H]4C[C@H](F)C5=CC(=O)C=C[C@]5(C)[C@@]4(F)[C@@H](O)C[C@]3(C)[C@]2(C(=O)CO)O1`, the Potency result in assay [13], in assay [1], in [2], in assay [3], in [4] and in assay [5] was “inactive” in each case. Also, the Potency result in assay [6], in [8], in assay [9], in [10], in assay [11] and in assay [12] was “inactive” in each case.

`[Na+]`: the Potency entry in assay [13], in assay [1], in assay [2], in assay [3], in assay [4] and in assay [5] was “inactive” each time. For the same molecule, the Potency entry in assay [6], in [7], in assay [9] and in assay [12] was “inactive” each time.

As to `OC[C@@H](O)[C@@H](O[C@@H]1O[C@H](CO)[C@H](O)[C@H](O)[C@H]1O)[C@H](O)[C@@H](O)CO`, the Potency entry in assay [13], in assay [1], in assay [3], in [4], in [14] and in assay [5] was “inactive” each time. The Potency entry in assay [6], in assay [7], in [11] and in assay [12] was “inactive” in each case.

On to `Cc1ccc([N+](=O)[O-])c(C)c1`, for which the Potency result in assay [13], in assay [1], in assay [3], in [4], in assay [6] and in assay [7] was “inactive” throughout. Moreover, the Potency result in assay [9] and in assay [11] was “inactive” in each case. Also, the Potency in assay [14] was 2.43 µM (active) and inactive; in assay [5], 12.3 µM (active) and inactive; in assay [10] it was 6.11 µM (active) and inactive; in assay [12], 17.2 µM (active) and inactive.

`O=C(O)COCCN1CCN(C(c2ccccc2)c2ccc(Cl)cc2)CC1` (stereo not given): the Potency entry in assay [1], in [2], in [3], in assay [4], in [5] and in assay [6] was “inactive” in each case. Besides, the Potency result in assay [7], in [9] and in [12] was “inactive” throughout. The molecule was classed as inactive in assay [15] and in assay [16].

As to `Cc1cccc(Nc2ccccc2C(=O)O)c1C`, the Potency result in [13], in [2], in assay [3], in [4], in assay [14] and in [5] was “inactive” throughout. Also, the Potency result in assay [6], in [7], in assay [8], in [9], in [10] and in [11] was “inactive” each time. In assay [12], the Potency entry was “inactive”.

`Cc1ccc(N)c([N+](=O)[O-])c1`: the Potency entry in assay [1], in assay [3], in assay [4], in [5], in assay [6] and in assay [7] was “inactive” in each case. Moreover, the Potency result in assay [8], in assay [9], in assay [10], in assay [11] and in [12] was “inactive” throughout.

With `CCC(Cc1c(I)cc(I)c(N)c1I)C(=O)O` (stereo not given), the Potency entry in [1], in assay [3], in assay [4], in assay [5], in [7] and in assay [8] was “inactive” each time. Moreover, the Potency result in assay [9], in assay [10], in assay [11] and in assay [12] was “inactive” each time.
